# High-throughput results as filed in PubChem.
# CYP2C19 inhib = blocks human cytochrome P450 2C19 | hit rate 21% among 96,000 | CYP2C19 Supersomes, luciferin-H EGE luminescence, 30 min | P33261 | inhibition, % at 5 µM | AID 778;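 active means CYP2C19 inhibition above a set limit at 5 µM in the primary screen, cut at about 50% in these data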;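 further: plate controls were negative control wells for no effect and 2.5 mM tranylcypromine positive control for full effect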
# PostGolgi yeast = growth inhibition of a yeast mutant, post-Golgi transport screen; post-Golgi transport phenotypic cell assay; inhibition, % at 10 µM; hit rate 0.9% among 98,000;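 further: yeast cells grown in 1536-well plates; yeast grown about 18 h at 30C before absorbance read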
# PostGolgi ctrl = inhibits growth of the yeast control strain. inhibition, % at 10 µM. hit rate 5% among 98,000. efflux-deficient yeast background strain, growth absorbance A615, 16 h
# CYP2C19 act = increases human CYP2C19 enzyme activity; P33261; recombinant CYP2C19, luciferin-H EGE luminescence; active compounds read high; 0 = fully inhibited enzyme, 1 = untreated enzyme; activation factor at 5 µM; 96,000 tested, under 10 active; AID 1025;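 active means activation factor of at least 2 at 5 µM in the primary screen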;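 further: 0 = wells with 2.5 mM tranylcypromine and 1 = vehicle-only wells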
# CYP2C9 inhib = human CYP2C9 inhibition | CYP2C9 Supersomes, luciferin-H conversion, luminescence | P11712 | hit rate 20% among 96,000 | inhibition, % at 5 µM | AID 777;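 active means blocking of liver enzyme CYP2C9 beyond about 50% at 5 µM, limit read from the data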
# Target sequence (P11712 whole entry, looked up): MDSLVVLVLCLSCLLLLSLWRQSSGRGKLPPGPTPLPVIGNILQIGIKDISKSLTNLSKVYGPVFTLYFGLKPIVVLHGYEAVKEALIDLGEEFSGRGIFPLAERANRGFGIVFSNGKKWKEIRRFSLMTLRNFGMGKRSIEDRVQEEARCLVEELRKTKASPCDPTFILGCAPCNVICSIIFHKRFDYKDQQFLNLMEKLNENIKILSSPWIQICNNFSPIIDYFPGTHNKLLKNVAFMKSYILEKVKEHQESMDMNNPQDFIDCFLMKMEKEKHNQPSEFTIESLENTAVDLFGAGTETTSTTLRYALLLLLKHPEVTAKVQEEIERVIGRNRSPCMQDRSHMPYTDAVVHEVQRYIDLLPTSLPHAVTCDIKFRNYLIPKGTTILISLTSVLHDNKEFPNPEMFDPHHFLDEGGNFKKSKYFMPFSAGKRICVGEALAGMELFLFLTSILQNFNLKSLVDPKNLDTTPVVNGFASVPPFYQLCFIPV
# CYP2C9 activ = increases human cytochrome P450 2C9 activity; hit rate 1.4% among 96,000; activation factor at 5 µM; P11712; recombinant CYP2C9, luciferin-H conversion, luminescence; active compounds read high; factor 1 = untreated enzyme, 0 = blocked;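 active means activation factor of 2 or more for CYP2C9 at a 5 µM dose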;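 further: 0 = sulfaphenazole-blocked wells and 1 = vehicle-only wells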
# Starred values were filed as active, the others as inactive; . = no result shown. The list is not random: actives were taken first. Their share in the collection is about 32%. Unless noted, no stated cut-off is given here; in the data, active means inhibition above about 30%; inactive means the rest.
SMILES,CYP2C19 inhib,PostGolgi yeast,PostGolgi ctrl,CYP2C19 act,CYP2C9 inhib,CYP2C9 activ
COc1ccc(Cc2nnc(NC(=O)c3c(-c4ccccc4)noc3C)s2)cc1OC,9,-1,5,0.9,54*,0.5
N#Cc1ccc(-n2nccc2-c2cnc3n(c2=O)CCS3)cc1,92*,1,2,0.1,24,0.8
O=C(Nn1cnnc1)c1cc(-c2ccccn2)nc2ccccc12,2,10,1,1,38,0.6
CCCN(S(=O)(=O)c1ccc(OCC)cc1)S(=O)(=O)c1cccs1,30,-2,20,0.7,41,0.6
CCOC(=O)CSc1nnc(NCC(=O)OC(C)C)c(=O)[nH]1,-13,1,-8,1.1,-21,1.2
Cc1nn(Cc2ccccc2)c(N)c1-c1ccccc1,63*,34*,3,0.4,21,0.8
CCc1ccc(NC(=O)N(CCOC)C2CCN(C(C)=O)CC2)cc1,8,-8,9,0.9,-17,1.2
Cc1ccc(C(=O)CCNc2ccc(Cl)cc2)o1,92*,-4,19,0.1,37,0.6
O=C(CSc1nc(C2CC2)nc2ccccc12)N1c2ccccc2Sc2ccccc21,44,23,18,0.6,97*,0
Cc1cccc(N2CCN(C(=O)Cn3cccc3)CC2)c1C,79*,4,8,0.2,6,0.9
COc1ccc(-c2cc(C(F)(F)F)nc(NC3CCCC3)n2)cc1OC,-24,0,34*,1.2,-13,1.1
CCOc1cc(C2C(C(=O)c3ccc(C)o3)=C(O)C(=O)N2CCc2ccccc2)ccc1O (configuration not stated),24,-7,4,0.8,22,0.8
CN(C)c1cc2c(c(N(C)C)c1)C(=O)c1ccccc1C2=O,11,-2,10,0.9,38,0.6
O=C1Nc2ccc(S(=O)(=O)N3CCCCCC3)c3cccc1c23,79*,-4,23,0.2,43,0.6
COc1ccc(OC)c(C2SCCN2S(C)(=O)=O)c1 (configuration not stated),7,-3,-5,0.9,0,1
COc1ccccc1-c1cn[nH]c(=S)n1,4,11,8,1,2,1
COc1ccc(C2Oc3ccccc3N2C(C)=O)cc1 (configuration not stated),64*,-4,6,0.4,69*,0.3
O=C(NCc1ccccc1Cl)c1cnc2n(c1=O)CCS2,64*,-2,14,0.4,4,1
Cc1nccn1CC(=O)O,11,.,.,0.9,-1,1
Cc1cc(C)cc(-n2c(SCC(=O)NCc3ccco3)nc3ccccc3c2=O)c1,4,-3,5,1,22,0.8
C=CCn1c(SCC(=O)C(C)(C)C)nnc1-c1cccs1,76*,-1,4,0.2,19,0.8
CC(C)(C)c1cc(C(c2cccnc2)N2CCN(CCO)CC2)cc(C(C)(C)C)c1O (configuration not stated),80*,3,19,0.2,96*,0
CCn1c(=O)cc(SCC(=O)N2CCN(Cc3ccc4c(c3)OCO4)CC2)c2ccccc21,41,4,10,0.6,41,0.6
Cc1cc(Nc2ccc(F)cc2Cl)n2ncnc2n1,-21,0,-3,1.2,-4,1
COc1ccc(-n2[nH]c(C)cc2=O)cc1,6,2,9,0.9,17,0.8
SMILES,CYP2C19 inhib,PostGolgi yeast,PostGolgi ctrl,CYP2C19 act,CYP2C9 inhib,CYP2C9 activ
CCCCCn1c(CCCNC(=O)CC)nc2ccccc21,.,2,11,.,.,.
CCOc1ccc(N2CC(C(=O)Nc3ccc(S(=O)(=O)Nc4ncccn4)cc3)CC2=O)cc1 (configuration not stated),-34,-4,6,1.3,29,0.7
CCNC(=O)COc1ccc(-c2ccccc2)cc1,62*,4,14,0.4,29,0.7
O=S(=O)(NCCSc1nnc(-c2ccco2)n1-c1ccccc1)c1ccccc1,76*,11,2,0.2,83*,0.2
COc1cccc(-c2nc(CS(=O)(=O)c3ccccc3)no2)c1,43,-6,-3,0.6,32,0.7
Cc1ccc(NC(=O)c2ccc(CNS(=O)(=O)c3cccc(C(F)(F)F)c3)cc2)cc1,2,13,-9,1,3,1
Cc1ccccc1C(=O)NC(=S)Nc1ccc(S(=O)(=O)N(C)c2ccccc2)cc1,87*,0,16,0.1,82*,0.2
CCOc1ccc2[nH]c(=O)c(CN(Cc3ccc(C)cc3)C(=O)N3CCCC3)cc2c1,10,-4,7,0.9,-2,1
COc1ccc(CN2CCn3ncc(C(=O)Nc4cc(C)cc(C)c4)c3C2=O)cc1,19,-1,14,0.8,-3,1
Cn1c(CSc2ccccc2)c(C#N)c2ccccc21,75*,-7,29,0.2,-26,1.3
CSCC[C@@H](Nc1nc(-c2ccccc2)nc2c1oc1ccccc12)C(=O)O,2,6,-3,1,64*,0.4
CSc1nsc(SCc2ccc(F)cc2)n1,79*,-4,4,0.2,9,0.9
Cc1cc(Br)cc(C)c1NC(=S)NC(=O)CC(C)C,-4,-1,8,1,2,1
Cc1cc(C)nc(N(C#N)Cc2ccccc2)n1,6,-2,10,0.9,-103,2*
CCC(C)Oc1ccccc1C1CC(=O)NC2=C1C(=O)CCC2 (configuration not stated),2,2,7,1,-4,1
Cc1[nH]c2ccccc2c1NC(=O)CN1CCN(Cc2ccc3c(c2)OCO3)CC1,27,17,-2,0.7,12,0.9
CCOc1ccc(NS(=O)(=O)c2ccc(NC(=S)NC(=O)CC(C)C)cc2)cc1,90*,14,23,0.1,99*,0
O=C1/C(=C/c2ccccc2)CCCc2ccccc21,15,-11,3,0.9,6,0.9
CCOC(=O)NC(Nc1nc2ccccc2s1)(C(=O)OCC)C(F)(F)F (configuration not stated),93*,-2,0,0.1,83*,0.2
CC(C)CC(C(=O)Nc1ccc2c(c1)OCCO2)N1C(=O)c2ccccc2C1=O (configuration not stated),-12,1,-8,1.1,4,1
CCOc1ccc(-n2c(SCC(=O)Nc3ccc4c(c3)OCCO4)nc3c(c2=O)SCC3)cc1,77*,0,13,0.2,63*,0.4
O=C(c1cccc(C(=O)N2CCN(c3ccccc3F)CC2)n1)N1CCN(c2ccccc2F)CC1,90*,0,1,0.1,86*,0.1
